This note sets out measurements from PubChem BioAssay AID687020 (Broad Institute, 2013).

Molecules are shown by their SMILES. Hit rate of the full screen: of about 1,400 compounds, about 100 (7.1%) were called active. Only a sample is shown. Results with a measured potency or affinity are listed apart. Unmarked numbers belong to inactive results. No rule for the calls is given here.

A short description of the assay: Vero cell toxicity, dose response, cytotoxicity control, plate reader, cherry-pick samples (AID 687020).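 Also: compounds incubated with cells for three days before luminescence read.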 Conditions: Vero cells toxicity; series mostly up to 19.5 µM; activity change, negative = toxicity: at the top concentration.
For the compound `CCN(CC(=O)Nc1c(F)cccc1F)C(=O)C1CCN(S(=O)(=O)c2ccc(F)cc2)CC1`, the “activity change, negative = toxicity” value is 2.85%.
On to `Cc1ccccc1NS(=O)(=O)c1ccc(S(=O)(=O)N2CCCC2)cc1`, for which the “activity change, negative = toxicity” value is -42.1%.
For the compound `C/C=C/c1ccc([C@H]2[C@@H](CO)N(C(=O)C3CCC3)[C@@H]2CNC(=O)NC(C)C)cc1`, the “activity change, negative = toxicity” value was -1.67%.
For `CC(O)(c1cccc(F)c1)c1nc(/C=C/c2ccccc2)cs1` (stereo not given), the “activity change, negative = toxicity” value is -3.32%.
Then `CC(OC(=O)c1ccc(O)cc1)C(=O)Nc1nc(-c2ccccc2)cs1` (stereo not given), with -36.7%; and `COc1ccc(-c2csc(C(O)c3cccc(OC)c3)n2)cc1` (stereo not given), with -25.3%; and `N#Cc1cccc(-c2ccc(C3[C@@H]4CN(C(=O)c5cccnc5)C[C@H]3N4)cc2)c1` (stereo not given in full), with -6.05%.
Then `C[C@H](CO)N1C[C@H](C)[C@H](CN(C)C(=O)NC2CCCCC2)Oc2ccc(NC(=O)Cn3cnnn3)cc2C1=O`, with 2.13%; and `O=C(C1CCCCC1)N1C[C@H](O)[C@@H](n2cc(C3CC3)nn2)C[C@@H]1c1ccccc1`, with -17.1%.
As for `CCCCCC(=O)N1C[C@@H](O)[C@H](n2cc(COC(=O)c3ccccc3)nn2)C[C@@H]1c1ccc(C)cc1`, the “activity change, negative = toxicity” value was -7.23%.
In the case of `CCc1c(C2CC2)ncn1Cc1cccc(-c2ccccc2)c1`, the “activity change, negative = toxicity” value is 5.16%.
With `FC(F)(F)c1nc2ccccc2n1CCNc1nc(CN2CCCCC2)cs1`, the “activity change, negative = toxicity” value was -32.6%.
For the compound `CN(C)c1cccc(C(=O)Nc2cc(C(F)(F)F)ccc2-n2cnc3ccccc32)c1`, the “activity change, negative = toxicity” value is 1.15%.
`O=S1(=O)N[C@@H](Cc2ccccc2)COc2cc(N3CCOCC3)ccc21`: the “activity change, negative = toxicity” value is -16.8%.
Under `COc1ccc(NC(=O)N[C@@H]2CC[C@@H](CCNS(=O)(=O)c3cccc(Cl)c3)O[C@@H]2CO)cc1` stands -4.64%; under `COc1ccc(S(=O)(=O)N[C@H]2CC[C@@H](CCNC(=O)CN3CCOCC3)O[C@H]2CO)cc1`, 13%.
Consider `O=C(Cc1cccnc1)N[C@H]1CC[C@@H](CCn2cc(Cc3ccccc3)nn2)O[C@H]1CO`, for which the “activity change, negative = toxicity” value was 11.9%.
Take `c1ccc(-c2cn(C[C@H]3CC[C@@H]([C@@H]4CC[C@H](Cn5cc(-c6ccccc6)nn5)O4)O3)nn2)cc1`: the “activity change, negative = toxicity” value was 3.79%.
Regarding `CCCCN(C(=O)c1ccc2c(c1)NC(=O)CS2)c1ccccc1`, the “activity change, negative = toxicity” value is -24.6%.
Take `O=C(OCc1ccccc1)N1CCCC2CC1c1ccccc12` (stereo not given): the “activity change, negative = toxicity” value was -4.06%.
Regarding `CSCCC(NS(=O)(=O)c1cccs1)C(=O)NCc1ccccc1` (stereo not given), the “activity change, negative = toxicity” value was -12.8%.
Turning to `COc1ccc(C)cc1NC(=O)C(c1ccccc1)N1CCN(CC(=O)N2CCOCC2)CC1` (stereo not given), the “activity change, negative = toxicity” value was -1.07%.
With `COc1ccc2c3c(n(C)c2c1)[C@H](CO)N(Cc1ccccc1F)CC31CCN(C(C)=O)CC1`, the “activity change, negative = toxicity” value is -3.12%.
With `COCCNC(=O)CCC1CCN(Cc2ccc(-c3ccccc3)cc2)CC1`, the “activity change, negative = toxicity” value was 11.3%.
Regarding `CN1C(C(=O)NCc2ccc(OC(F)(F)F)cc2)CC2Cn3c(nc4ccccc43)C21` (stereo not given), the “activity change, negative = toxicity” value was -7.43%.
As to `COc1cccc(CC(=O)OCC(=O)Nc2nnc(-c3ccccc3)o2)c1`, the “activity change, negative = toxicity” value is 2.48%.
Regarding `COc1ccc(C(CNC(=O)CCNC(=O)c2ccc(Br)cc2)N2CCOCC2)cc1` (stereo not given), the “activity change, negative = toxicity” value was -7.55%.
In the case of `COc1ccc(C(CNS(=O)(=O)c2ccc(NC(C)=O)c(OC)c2)N2CCCC2)cc1` (stereo not given), the “activity change, negative = toxicity” value was -23.7%.
Then `CCCCN1C(N)=NC[C@@H]1C(C)O` (stereo not given in full), with -16.1%.
In the case of `O=C(COc1ccccc1)NCC(=O)N/N=C/c1ccc(Br)cc1`, the “activity change, negative = toxicity” value was 3.21%.
For `O=C(CCn1cncn1)N1CCCC(N2CCN(c3ccc(F)cc3)CC2)C1` (stereo not given), the “activity change, negative = toxicity” value was -15.2%.
In the case of `CCN(CC)CC(=O)N1CCCC(N2CCN(c3cccc(C(F)(F)F)c3)CC2)C1` (stereo not given), the “activity change, negative = toxicity” value was -15.9%.
In the case of `O=C(c1cc(C2CC2)on1)N1CCCC(N2CCN(c3cccc(C(F)(F)F)c3)CC2)C1` (stereo not given), the “activity change, negative = toxicity” value is 3.52%.
In the case of `C[C@@H]1CCCCO[C@H](CN(C)Cc2ccc(Cl)c(Cl)c2)[C@H](C)CN([C@@H](C)CO)C(=O)c2cc(NC(=O)c3ccccc3)ccc2O1`, the “activity change, negative = toxicity” value is -5.49% [at 21 µM].
Then `O=C(c1ccc2nccnc2c1)N1CCN(c2ccccc2)CC1`, with -11.1%; and `O=C(c1cccc(-c2cccc3nccn23)c1)N1CCOCC1`, with 5.83%.
On to `CCCCCCCCN1C(=O)[C@H](CC(=O)NCCC(C)C)C[C@@]2(C(=O)OCC)CCCC=C12`, for which the “activity change, negative = toxicity” value is -10.3%.
With `CCN1CCN(c2ccc(S(=O)(=O)N3CCCCC3)cc2NC(=O)c2ccc(C)c(C)c2)CC1`, the “activity change, negative = toxicity” value is -1.07%.
With `Cn1c(=O)n(C)c2cc(N3CCOCC3)c(NC(=O)c3ccc(F)cc3)cc21`, the “activity change, negative = toxicity” value is -1.46%.
As for `CNC[C@@H]1OCCCC[C@H](C)Oc2ccc(NS(C)(=O)=O)cc2C(=O)N([C@@H](C)CO)C[C@@H]1C`, the “activity change, negative = toxicity” value was 7.65%.
Take `C=CCc1ccc(OCCCNCc2ccccc2)c(OC)c1`: the “activity change, negative = toxicity” value is 4.77%.
Turning to `CCc1cccc(OCCN2CCCC2)c1`, the “activity change, negative = toxicity” value is 7.48%.
Then `CN1CCN(CCOc2ccc(-c3ccccc3)cc2)CC1`, with -3.13%.
Consider `c1ccc(-c2ccc(OCCN3CCOCC3)cc2)cc1`, for which the “activity change, negative = toxicity” value was -30.8%.
As for `Cc1cccc(OCCCN2CCC(C(O)(c3ccccc3)c3ccccc3)CC2)c1`, the “activity change, negative = toxicity” value was -11.6%.
For the compound `COc1ccccc1CN1CCCC(N2CCN(c3ccccc3OC)CC2)C1` (stereo not given), the “activity change, negative = toxicity” value was -25.9%.
Take `CCc1cc2c(=O)[nH]c(COC)nc2s1`: the “activity change, negative = toxicity” value is -6.45%.
Under `CN(C(=O)COC(=O)c1ccc(S(=O)(=O)N2CCOCC2)cc1)c1ccccc1` stands -15.2%.
Then `COc1ccc(CNC(=O)C2CC(c3ccc(C(F)(F)F)cc3)=NO2)cc1` (stereo not given), with -24.9%; and `COC(=O)[C@@H]1C[C@H]2CC[C@H](O)C[C@H]2N1Cc1ccc(C(F)(F)F)cc1`, with -4.52%; and `Nc1cccc(O)c1`, with -6.53%.
In the case of `COc1cc(CNc2nccn3ccnc23)cc(OC)c1`, the “activity change, negative = toxicity” value was -9.02%.
Then `CCc1ccc(OCC(O)CN2CCN(c3ccccc3)CC2)cc1` (stereo not given), with -5.9%.
Consider `NC(=O)C1CCN(CC(O)COc2ccc(-c3ccccc3)cc2)CC1` (stereo not given), for which the “activity change, negative = toxicity” value was -5.66%.
For the compound `COCC#Cc1ccc2c(c1)O[C@@H](CN(C)C(=O)Nc1ccccc1F)[C@H](C)CN([C@@H](C)CO)S2(=O)=O`, the “activity change, negative = toxicity” value was 0.743%.
Consider `C[C@H]1CN([C@@H](C)CO)C(=O)Cc2cc(NC(=O)CCCCCC(=O)Nc3ccccc3N)ccc2O[C@H]1CN(C)Cc1ccc(C(F)(F)F)cc1`, for which the “activity change, negative = toxicity” value was 1.41% [at 21 µM].
Take `O=C(NNc1c(F)c(F)cc(F)c1F)C1CCN(S(=O)(=O)c2ccccc2F)CC1`: the “activity change, negative = toxicity” value is -10.5%.
Regarding `CC1(C(=O)NS(=O)(=O)c2ccccc2C(F)(F)F)CCN1C(=O)CCc1ccccc1` (stereo not given), the “activity change, negative = toxicity” value was -2.6%.
Under `C[C@H](CO)N1C[C@H](C)[C@H](CN(C)C(=O)Nc2cccc3ccccc23)OCCCC[C@H](C)Oc2ccc(NS(=O)(=O)c3cn(C)cn3)cc2C1=O` stands 0.574%; under `COc1ccc(C(C)NC(=O)c2ccccc2Cl)cc1OC` (stereo not given), 1.27%.
